Experimental data as given in the supplement of paper PMC10849652.
About 7,900 targets were measured; listed, in parts, are those with a hit and a random draw of the rest. About 0.6% of all pairs of compound and target were hits. Unmarked numbers belong to inactive results.

How the values were obtained:
Test in all cases: log2 fold change, soluble protein after heating vs DMSO (PISA); higher = thermal stabilisation; K562 cells, 10 uM, 30 min; active = over 0.2 and 3.5 SD of the protein, either way, in both replicates (recomputed)
[1] = compound: NC(=O)Nc1cc(-c2cccc(F)c2)sc1C(=O)N[C@H]1CCCNC1
Outline: (§1)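 Soluble protein was quantified by TMTpro 16plex LC-MS/MS after channel sums were equalised. It was obtained as the supernatant after 21,000xg for 90 min from pooled aliquots of K562 cells (2×10^6 cells/mL, 10 μM compound, 30 min) heated for 3 min across 48°C-58°C and extracted in PBS with 0.5% NP-40 at 4°C. Thermal stability values are relative to control samples and come from duplicates. They are given as log2 fold changes.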

[2] = compound: NC(=O)c1cnc(N[C@@H]2CCCC[C@@H]2N)nc1Nc1cccc(-n2nccn2)c1
Outline: as §1

[3] = compound: NC1(c2ccc(-c3nc4ccn5c(=O)[nH]nc5c4cc3-c3ccccc3)cc2)CCC1
Outline: as §1

[4] = compound: NCC(=O)Nc1ccc(-n2nc(C(F)(F)F)cc2-c2ccc3c(ccc4ccccc43)c2)cc1
Outline: as §1

[5] = compound: Nc1ccccc1NC(=O)c1ccc(CNC(=O)OCc2cccnc2)cc1 [entinostat]
Outline: as §1

[6] = compound: O=C(CCCCCCC(=O)Nc1ccccc1)NO [vorinostat]
Outline: as §1

[7] = compound: O=C(CCCCCCNC(=O)c1cnc(N(c2ccccc2)c2ccccc2Cl)nc1)NO [citarinostat]
Outline: as §1

[8] = compound: O=C(O)c1ccc2c(c1)nc(Nc1cccc(Cl)c1)c1ccncc12 [silmitasertib]
Outline: as §1

[9] = compound: O=C1NC(=O)C(c2cnc3ccccn23)=C1c1cn2c3c(cc(F)cc13)CN(C(=O)N1CCCCC1)CC2
Outline: as §1

[10] = compound: c1cc(OCCN2CCCCC2)cc(-c2n[nH]c3ccc(-c4nnc[nH]4)cc23)c1
Outline: as §1

UniProt Q9BU23, sequence (Q9BU23 whole entry, looked up): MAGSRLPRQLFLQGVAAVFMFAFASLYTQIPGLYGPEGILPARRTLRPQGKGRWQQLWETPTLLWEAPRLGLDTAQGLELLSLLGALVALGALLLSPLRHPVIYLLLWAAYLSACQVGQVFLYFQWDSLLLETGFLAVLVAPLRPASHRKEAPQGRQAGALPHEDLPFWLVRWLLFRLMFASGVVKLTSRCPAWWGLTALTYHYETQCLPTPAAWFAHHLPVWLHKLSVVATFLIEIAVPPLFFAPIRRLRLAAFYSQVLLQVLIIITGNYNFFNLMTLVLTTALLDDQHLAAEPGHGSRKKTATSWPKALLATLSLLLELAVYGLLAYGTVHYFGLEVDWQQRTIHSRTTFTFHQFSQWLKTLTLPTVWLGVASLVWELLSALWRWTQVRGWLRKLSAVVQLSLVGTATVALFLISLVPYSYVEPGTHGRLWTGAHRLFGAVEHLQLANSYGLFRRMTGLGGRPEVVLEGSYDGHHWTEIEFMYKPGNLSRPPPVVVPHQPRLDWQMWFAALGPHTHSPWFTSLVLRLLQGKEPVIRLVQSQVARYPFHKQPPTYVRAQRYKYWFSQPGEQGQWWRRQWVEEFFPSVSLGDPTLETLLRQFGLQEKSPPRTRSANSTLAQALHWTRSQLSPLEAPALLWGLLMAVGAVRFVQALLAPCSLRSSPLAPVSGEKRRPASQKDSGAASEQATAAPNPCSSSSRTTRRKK
UniProt Q9NUN5, sequence (Q9NUN5 whole entry, looked up): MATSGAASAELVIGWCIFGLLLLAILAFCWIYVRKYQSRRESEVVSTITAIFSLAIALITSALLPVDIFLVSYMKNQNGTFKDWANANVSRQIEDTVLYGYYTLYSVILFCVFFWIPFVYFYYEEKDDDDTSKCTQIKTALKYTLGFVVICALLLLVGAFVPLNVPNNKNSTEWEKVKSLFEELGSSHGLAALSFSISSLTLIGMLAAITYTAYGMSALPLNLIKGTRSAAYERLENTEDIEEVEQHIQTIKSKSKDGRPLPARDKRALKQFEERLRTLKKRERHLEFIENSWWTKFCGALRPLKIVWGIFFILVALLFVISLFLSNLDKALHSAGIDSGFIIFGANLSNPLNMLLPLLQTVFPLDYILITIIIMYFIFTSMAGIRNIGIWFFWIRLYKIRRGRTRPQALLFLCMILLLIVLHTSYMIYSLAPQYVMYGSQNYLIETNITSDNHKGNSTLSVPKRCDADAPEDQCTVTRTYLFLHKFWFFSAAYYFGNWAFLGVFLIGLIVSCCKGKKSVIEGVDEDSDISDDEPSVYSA
UniProt O94889, sequence (O94889 whole entry, looked up): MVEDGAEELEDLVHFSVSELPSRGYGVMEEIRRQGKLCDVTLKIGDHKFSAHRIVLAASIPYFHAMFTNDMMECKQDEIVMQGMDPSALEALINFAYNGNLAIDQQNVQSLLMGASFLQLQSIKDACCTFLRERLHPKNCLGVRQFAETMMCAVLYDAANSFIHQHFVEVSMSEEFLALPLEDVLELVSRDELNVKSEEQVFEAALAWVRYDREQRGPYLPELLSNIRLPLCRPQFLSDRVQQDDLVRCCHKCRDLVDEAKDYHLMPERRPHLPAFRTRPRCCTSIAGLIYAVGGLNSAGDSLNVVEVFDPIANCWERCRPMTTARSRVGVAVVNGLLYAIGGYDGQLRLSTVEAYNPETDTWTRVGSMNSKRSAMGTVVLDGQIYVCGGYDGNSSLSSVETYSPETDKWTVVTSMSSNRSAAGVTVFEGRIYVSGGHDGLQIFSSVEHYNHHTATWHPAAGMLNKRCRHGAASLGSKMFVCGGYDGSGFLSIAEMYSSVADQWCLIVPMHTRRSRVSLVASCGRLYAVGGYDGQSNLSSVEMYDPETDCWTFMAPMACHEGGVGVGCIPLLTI
UniProt Q6P9B6, sequence (Q6P9B6 whole entry, looked up): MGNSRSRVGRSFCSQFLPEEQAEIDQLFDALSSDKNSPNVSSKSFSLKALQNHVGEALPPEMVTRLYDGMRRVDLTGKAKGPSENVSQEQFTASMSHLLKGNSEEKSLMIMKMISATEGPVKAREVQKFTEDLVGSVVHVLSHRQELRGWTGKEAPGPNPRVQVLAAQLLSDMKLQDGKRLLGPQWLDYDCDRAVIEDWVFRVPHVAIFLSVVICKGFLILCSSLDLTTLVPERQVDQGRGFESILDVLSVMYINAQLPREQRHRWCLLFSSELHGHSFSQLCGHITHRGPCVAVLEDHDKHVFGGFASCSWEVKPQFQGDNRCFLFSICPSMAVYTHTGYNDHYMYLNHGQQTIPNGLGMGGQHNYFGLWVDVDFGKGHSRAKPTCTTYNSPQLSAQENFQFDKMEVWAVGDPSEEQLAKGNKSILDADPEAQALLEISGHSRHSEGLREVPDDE
UniProt Q16644, sequence (Q16644 whole entry, looked up): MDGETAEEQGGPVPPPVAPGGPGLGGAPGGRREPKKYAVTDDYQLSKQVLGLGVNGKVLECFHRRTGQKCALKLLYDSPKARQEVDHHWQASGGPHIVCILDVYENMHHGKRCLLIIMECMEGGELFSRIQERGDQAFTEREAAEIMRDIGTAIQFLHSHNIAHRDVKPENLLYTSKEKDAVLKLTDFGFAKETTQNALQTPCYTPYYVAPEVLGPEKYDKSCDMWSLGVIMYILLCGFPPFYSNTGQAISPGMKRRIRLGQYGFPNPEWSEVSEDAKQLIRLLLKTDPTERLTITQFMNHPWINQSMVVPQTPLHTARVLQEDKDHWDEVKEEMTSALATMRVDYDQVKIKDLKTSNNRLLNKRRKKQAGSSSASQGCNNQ
UniProt Q9Y6R4, sequence (Q9Y6R4 whole entry, looked up): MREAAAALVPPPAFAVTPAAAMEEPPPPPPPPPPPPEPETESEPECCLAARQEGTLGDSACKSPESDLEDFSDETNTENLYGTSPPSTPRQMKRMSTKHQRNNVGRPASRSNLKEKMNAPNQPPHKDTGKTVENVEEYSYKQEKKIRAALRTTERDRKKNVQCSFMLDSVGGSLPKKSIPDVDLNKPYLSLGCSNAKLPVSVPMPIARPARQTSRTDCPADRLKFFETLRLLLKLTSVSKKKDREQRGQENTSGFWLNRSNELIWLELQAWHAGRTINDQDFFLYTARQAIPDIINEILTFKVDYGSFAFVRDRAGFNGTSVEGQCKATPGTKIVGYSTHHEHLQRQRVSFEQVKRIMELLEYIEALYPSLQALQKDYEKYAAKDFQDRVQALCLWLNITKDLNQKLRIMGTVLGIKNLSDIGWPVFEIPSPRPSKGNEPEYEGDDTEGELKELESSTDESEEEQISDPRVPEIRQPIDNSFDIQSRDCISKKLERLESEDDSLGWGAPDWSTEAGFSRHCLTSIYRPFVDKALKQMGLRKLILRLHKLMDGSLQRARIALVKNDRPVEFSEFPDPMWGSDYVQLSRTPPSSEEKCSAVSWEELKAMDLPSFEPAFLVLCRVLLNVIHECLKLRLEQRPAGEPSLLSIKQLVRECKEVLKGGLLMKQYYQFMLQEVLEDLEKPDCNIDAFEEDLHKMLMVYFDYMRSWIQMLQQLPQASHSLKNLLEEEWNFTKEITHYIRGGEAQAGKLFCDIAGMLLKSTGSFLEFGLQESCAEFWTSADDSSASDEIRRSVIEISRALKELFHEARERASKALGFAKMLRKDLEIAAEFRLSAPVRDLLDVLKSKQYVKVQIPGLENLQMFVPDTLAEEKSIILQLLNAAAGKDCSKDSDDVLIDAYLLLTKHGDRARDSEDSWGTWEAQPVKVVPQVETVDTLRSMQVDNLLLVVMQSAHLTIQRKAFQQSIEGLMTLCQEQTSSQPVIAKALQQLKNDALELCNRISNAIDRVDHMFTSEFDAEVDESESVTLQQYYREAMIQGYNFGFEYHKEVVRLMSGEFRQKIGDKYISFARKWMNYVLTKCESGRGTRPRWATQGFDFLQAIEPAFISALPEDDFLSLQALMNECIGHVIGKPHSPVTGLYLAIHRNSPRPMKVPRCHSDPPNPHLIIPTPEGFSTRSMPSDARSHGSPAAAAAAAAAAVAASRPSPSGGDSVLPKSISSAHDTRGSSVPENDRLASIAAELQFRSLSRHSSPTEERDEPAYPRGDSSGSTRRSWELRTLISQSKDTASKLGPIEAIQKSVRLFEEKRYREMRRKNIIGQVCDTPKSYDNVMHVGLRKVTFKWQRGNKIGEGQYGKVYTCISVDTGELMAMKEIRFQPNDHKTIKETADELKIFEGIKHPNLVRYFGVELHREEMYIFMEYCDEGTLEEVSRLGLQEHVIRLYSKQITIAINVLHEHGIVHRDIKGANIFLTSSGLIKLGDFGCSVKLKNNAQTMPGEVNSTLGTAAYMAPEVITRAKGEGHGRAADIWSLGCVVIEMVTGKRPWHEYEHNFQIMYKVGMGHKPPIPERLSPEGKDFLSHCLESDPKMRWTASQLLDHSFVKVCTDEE
UniProt Q71RC2, sequence (Q71RC2 whole entry, looked up): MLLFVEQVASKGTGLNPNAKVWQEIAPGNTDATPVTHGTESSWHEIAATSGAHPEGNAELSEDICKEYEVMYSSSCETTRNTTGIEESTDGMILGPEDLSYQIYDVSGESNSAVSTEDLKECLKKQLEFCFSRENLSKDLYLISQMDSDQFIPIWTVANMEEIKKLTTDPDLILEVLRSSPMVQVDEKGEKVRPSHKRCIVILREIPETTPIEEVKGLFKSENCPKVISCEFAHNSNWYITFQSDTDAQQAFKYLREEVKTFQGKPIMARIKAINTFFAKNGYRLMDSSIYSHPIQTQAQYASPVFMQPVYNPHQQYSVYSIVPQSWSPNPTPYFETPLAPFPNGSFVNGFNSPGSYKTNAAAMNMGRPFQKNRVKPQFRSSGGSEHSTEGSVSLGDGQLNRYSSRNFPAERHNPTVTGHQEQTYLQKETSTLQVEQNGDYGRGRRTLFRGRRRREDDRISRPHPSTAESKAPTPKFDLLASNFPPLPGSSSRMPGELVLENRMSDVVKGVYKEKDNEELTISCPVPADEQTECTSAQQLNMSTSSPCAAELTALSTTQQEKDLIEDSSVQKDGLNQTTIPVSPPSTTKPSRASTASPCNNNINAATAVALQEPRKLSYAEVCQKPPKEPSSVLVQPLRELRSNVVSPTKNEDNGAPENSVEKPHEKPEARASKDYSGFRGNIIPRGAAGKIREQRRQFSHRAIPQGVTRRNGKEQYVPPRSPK

Row | Target | log2 fold change [1] | log2 fold change [2] | log2 fold change [3] | log2 fold change [4] | log2 fold change [5] | log2 fold change [6] | log2 fold change [7] | log2 fold change [8] | log2 fold change [9] | log2 fold change [10]
1 | ILF3 isoform 7 (UniProt Q12906) | -0.056 | 0.055 | 0.17 | 0.107 | -0.083 | -0.052 | -0.053 | 0.189 | 0.32 | -0.105
2 | MCCC2 (UniProt Q9HCC0) | 0.047 | -0.014 | 0.036 | 0.06 | 0.005 | -0.043 | 0.083 | 0.025 | 0.006 | -0.024
3 | MAP3K4 isoform 2 (UniProt Q9Y6R4) | 0.036 | -0.025 | -0.104 | -0.025 | -0.027 | -0.019 | 0.006 | 0 | -0.029 | -0.075
4 | KLHDC4 (UniProt Q8TBB5) | 0.013 | -0.006 | 0.224 | -0.105 | -0.055 | -0.014 | 0.042 | -0.003 | 0.125 | -0.036
5 | LMF2 (UniProt Q9BU23) | -0.008 | -0.001 | -0.057 | -0.089 | -0.006 | 0.116 | -0.068 | 0.008 | -0.016 | 0.046
6 | KLHL18 (UniProt O94889) | 0.132 | -0.034 | -0.145 | -0.123 | -0.045 | 0.137 | 0.123 | -0.029 | -0.014 | -0.022
7 | KCTD10 (UniProt Q9H3F6) | 0.065 | 0.226 | 0.028 | 0.077 | -0.014 | -0.001 | -0.05 | -0.042 | -0.088 | -0.025
8 | KMT2C isoform 3 (UniProt Q8NEZ4) | -0.021 | 0.046 | -0.756 (active) | -0.006 | -0.03 | 0.19 | 0.104 | -0.052 | -0.094 | -0.076
9 | LMBRD1 (UniProt Q9NUN5) | 0.006 | 0.046 | -0.243 | -0.162 | 0.099 | 0.048 | 0.048 | -0.028 | -0.003 | 0.049
10 | MAPKAPK2 (UniProt P49137) | 0.12 | 0.035 | -0.14 | 0.034 | 0.018 | 0.04 | 0.058 | 0.06 | -0.128 | -0.006
11 | ILVBL (UniProt A1L0T0) | -0.053 | -0.036 | -0.022 | -0.007 | -0.041 | 0.002 | 0.064 | -0.008 | -0.009 | -0.064
12 | KDM3B (UniProt Q7LBC6) | -0.051 | -0.033 | -0.114 | -0.088 | 0.027 | 0.069 | 0.098 | 0.056 | -0.064 | -0.023
13 | LEO1 (UniProt Q8WVC0) | 0.003 | -0.06 | -0.028 | -0.11 | 0.005 | 0.088 | 0.009 | 0.068 | -0.153 | -0.055
14 | MED16 (UniProt Q9Y2X0) | 0.108 | 0.021 | -0.005 | -0.044 | -0.047 | 0.107 | -0.094 | 0.026 | 0.06 | -0.117
15 | IPO9 (UniProt Q96P70) | 0.059 | -0.072 | -0.07 | 0.003 | 0.022 | 0.041 | 0.061 | 0.164 | 0.048 | -0.035
16 | MAPKAPK3 (UniProt Q16644) | 0.147 | -0.024 | -0.125 | -0.052 | -0.068 | -0.006 | -0.012 | 0.18 | -0.141 | 0.05
17 | MAPRE3 (UniProt Q9UPY8) | -0.002 | -0.053 | -0.112 | -0.052 | 0.066 | 0.002 | 0.049 | 0.004 | -0.087 | -0.04
18 | MED1 (UniProt Q15648) | 0.027 | -0.064 | 0.002 | -0.113 | -0.018 | 0.05 | -0.001 | -0.002 | 0.063 | -0.124
19 | MAGOHB (UniProt Q96A72) | -0.081 | 0.177 | -0.039 | -0.132 | 0.016 | -0.023 | 0.043 | -0.006 | 0.002 | -0.089
20 | ITIH4 (UniProt Q14624) | 0.064 | -0.041 | -0.136 | -0.054 | 0.048 | 0.343 | 0.054 | 0.083 | -0.005 | 0.275
21 | MFGE8 (UniProt Q08431) | -0.163 | -0.058 | 0.049 | 0.125 | -0.082 | 0.03 | -0.036 | 0.117 | 0.007 | -0.029
22 | IPO13 (UniProt O94829) | 0.051 | -0.101 | -0.206 | -0.112 | 0.012 | 0.138 | 0.067 | 0.081 | -0.046 | -0.175
23 | KDM1A isoform 2 (UniProt O60341) | 0.055 | -0.038 | -0.063 | 0.012 | 0.155 | 0.135 | 0.007 | 0 | -0.063 | -0.064
24 | LARP4 isoform 4 (UniProt Q71RC2) | -0.034 | -0.094 | 0.084 | 0.048 | 0.037 | 0.133 | -0.004 | 0.043 | 0.009 | -0.116
25 | MICOS13 (UniProt Q5XKP0) | -0.018 | -0.023 | -0.119 | 0.029 | 0.041 | 0.018 | 0.028 | -0.02 | -0.106 | 0.025
26 | LRRFIP1 (UniProt Q32MZ4) | -0.027 | 0.015 | 0.056 | 0.024 | -0.042 | -0.079 | -0.007 | 0.049 | 0.01 | -0.013
27 | IGF2R (UniProt P11717) | -0.032 | 0.03 | -0.546 (active) | 0.006 | -0.008 | 0 | 0.07 | 0.021 | -0.063 | -0.184
28 | KPNB1 (UniProt Q14974) | 0.025 | -0.087 | -0.073 | -0.037 | 0.055 | 0.038 | 0.097 | 0.099 | 0.068 | -0.059
29 | MEAK7 (UniProt Q6P9B6) | -0.011 | -0.117 | -0.122 | -0.025 | 0.027 | 0.069 | 0.053 | -0.028 | -0.021 | 0.016
30 | KIF13A (UniProt Q9H1H9) | -0.049 | -0.008 | -0.078 | -0.064 | 0.04 | -0.178 | -0.041 | 0 | -0.005 | -0.061
